The values that follow come from the supplement of paper PMC11732987, “Enantioselective OTUD7B fragment discovery through chemoproteomics screening and high-throughput optimisation” (Communications Chemistry, 2025).

Assay in all cases: log2 ratio of Biotin-Ahx-Ub-VS probe labelling (fragment/DMSO); higher = less target engagement (more negative = stronger competition), active = hit call of the paper (q ≤ 0.05, log2 ratio ≤ -1)
Details in all cases: compound concentration: 200 uM; treatment time: 3 h

The target of assay [1] is T1, OTUD6B (UniProt Q8N6M0).
T1 sequence (whole entry): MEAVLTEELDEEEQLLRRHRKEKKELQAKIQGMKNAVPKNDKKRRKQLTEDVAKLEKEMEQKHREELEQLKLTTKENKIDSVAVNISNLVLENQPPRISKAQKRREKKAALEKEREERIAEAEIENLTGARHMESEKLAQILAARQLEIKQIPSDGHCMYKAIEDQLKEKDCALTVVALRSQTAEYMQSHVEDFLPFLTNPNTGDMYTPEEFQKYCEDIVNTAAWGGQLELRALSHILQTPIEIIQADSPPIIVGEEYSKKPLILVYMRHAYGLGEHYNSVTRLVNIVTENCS
A digest of the protocol: (§1)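 Using Biotin-Ahx-Ub-VS at 0.5 µM final for 1 h, DUBs were labelled in HEK293T lysate (495 µg per sample) that had first been treated in triplicate with fragment at 200 µM or vehicle for 3 h. NeutrAvidin enrichment, LysC and trypsin digestion and diaPASEF LC-MS/MS followed. Spectronaut label-free quantities were global-median-normalised. Values are average log2 fragment/vehicle ratios by unpaired t-test, using proteins with ≥2 unique peptides.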

Assay [2] addresses T2, OTUD7B (UniProt Q6GQQ9).
T2 sequence (whole entry): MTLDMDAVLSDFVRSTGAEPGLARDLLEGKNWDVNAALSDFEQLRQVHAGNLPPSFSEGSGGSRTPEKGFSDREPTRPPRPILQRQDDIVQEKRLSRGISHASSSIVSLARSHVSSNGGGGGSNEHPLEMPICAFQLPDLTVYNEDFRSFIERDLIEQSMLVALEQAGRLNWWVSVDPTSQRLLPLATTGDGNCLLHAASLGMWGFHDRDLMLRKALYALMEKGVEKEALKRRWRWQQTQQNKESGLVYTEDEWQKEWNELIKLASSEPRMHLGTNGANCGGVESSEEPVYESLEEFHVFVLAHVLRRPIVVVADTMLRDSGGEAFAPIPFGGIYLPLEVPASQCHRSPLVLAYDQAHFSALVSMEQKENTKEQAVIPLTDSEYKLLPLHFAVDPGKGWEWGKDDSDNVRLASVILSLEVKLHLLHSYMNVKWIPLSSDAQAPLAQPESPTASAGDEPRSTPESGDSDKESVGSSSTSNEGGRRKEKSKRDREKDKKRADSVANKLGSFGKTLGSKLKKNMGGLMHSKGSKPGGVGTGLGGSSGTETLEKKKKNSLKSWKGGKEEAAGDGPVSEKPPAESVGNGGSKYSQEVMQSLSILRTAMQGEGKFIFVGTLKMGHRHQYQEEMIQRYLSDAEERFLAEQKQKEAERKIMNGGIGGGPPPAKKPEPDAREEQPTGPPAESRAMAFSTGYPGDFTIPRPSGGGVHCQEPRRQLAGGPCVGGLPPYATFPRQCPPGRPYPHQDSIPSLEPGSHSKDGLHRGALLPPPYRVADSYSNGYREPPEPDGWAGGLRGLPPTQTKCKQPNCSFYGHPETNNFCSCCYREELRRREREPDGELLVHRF
A digest of the protocol:
as §1

Assay [3] addresses PRPF8 (UniProt Q6P2Q9). A digest of the protocol:
as §1

Assay [4] addresses T3, PSMD7 (UniProt P51665).
T3 sequence (whole entry): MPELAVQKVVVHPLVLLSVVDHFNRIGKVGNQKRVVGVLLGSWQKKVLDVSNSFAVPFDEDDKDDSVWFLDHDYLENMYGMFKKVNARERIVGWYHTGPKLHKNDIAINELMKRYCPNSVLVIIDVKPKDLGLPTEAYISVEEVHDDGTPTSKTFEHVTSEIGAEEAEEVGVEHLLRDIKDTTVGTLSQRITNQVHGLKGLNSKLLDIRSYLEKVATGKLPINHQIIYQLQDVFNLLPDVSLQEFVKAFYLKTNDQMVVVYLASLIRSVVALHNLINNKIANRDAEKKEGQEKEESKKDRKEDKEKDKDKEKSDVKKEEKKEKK
A digest of the protocol: as §1

The target in assay [5] is UCHL1 (UniProt P09936). A digest of the protocol: as §1
Assay [6] has as its target T4, UCHL3 (UniProt P15374).
T4 sequence (whole entry): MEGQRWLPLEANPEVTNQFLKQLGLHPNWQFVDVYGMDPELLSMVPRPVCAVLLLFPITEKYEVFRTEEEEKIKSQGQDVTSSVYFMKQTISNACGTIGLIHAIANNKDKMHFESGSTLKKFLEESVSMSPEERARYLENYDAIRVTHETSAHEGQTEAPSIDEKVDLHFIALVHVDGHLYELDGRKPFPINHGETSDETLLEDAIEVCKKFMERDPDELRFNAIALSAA
A digest of the protocol: as §1

Assay [7] addresses T5, UCHL5 (UniProt Q9Y5K5).
T5 sequence (whole entry): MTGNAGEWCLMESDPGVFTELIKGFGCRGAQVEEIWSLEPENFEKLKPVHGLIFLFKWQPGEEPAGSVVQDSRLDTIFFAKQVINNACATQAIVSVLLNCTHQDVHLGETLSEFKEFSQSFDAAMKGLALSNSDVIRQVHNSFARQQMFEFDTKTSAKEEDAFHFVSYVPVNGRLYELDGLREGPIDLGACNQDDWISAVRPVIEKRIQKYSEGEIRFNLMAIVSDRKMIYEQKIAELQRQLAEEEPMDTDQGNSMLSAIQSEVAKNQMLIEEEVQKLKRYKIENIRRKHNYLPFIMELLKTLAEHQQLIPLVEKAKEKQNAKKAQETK
A digest of the protocol: as §1

Assay [8] addresses USP10 (UniProt Q14694). A digest of the protocol: as §1
The target in assay [9] is T6, USP15 (UniProt Q9Y4E8).
T6 sequence (whole entry): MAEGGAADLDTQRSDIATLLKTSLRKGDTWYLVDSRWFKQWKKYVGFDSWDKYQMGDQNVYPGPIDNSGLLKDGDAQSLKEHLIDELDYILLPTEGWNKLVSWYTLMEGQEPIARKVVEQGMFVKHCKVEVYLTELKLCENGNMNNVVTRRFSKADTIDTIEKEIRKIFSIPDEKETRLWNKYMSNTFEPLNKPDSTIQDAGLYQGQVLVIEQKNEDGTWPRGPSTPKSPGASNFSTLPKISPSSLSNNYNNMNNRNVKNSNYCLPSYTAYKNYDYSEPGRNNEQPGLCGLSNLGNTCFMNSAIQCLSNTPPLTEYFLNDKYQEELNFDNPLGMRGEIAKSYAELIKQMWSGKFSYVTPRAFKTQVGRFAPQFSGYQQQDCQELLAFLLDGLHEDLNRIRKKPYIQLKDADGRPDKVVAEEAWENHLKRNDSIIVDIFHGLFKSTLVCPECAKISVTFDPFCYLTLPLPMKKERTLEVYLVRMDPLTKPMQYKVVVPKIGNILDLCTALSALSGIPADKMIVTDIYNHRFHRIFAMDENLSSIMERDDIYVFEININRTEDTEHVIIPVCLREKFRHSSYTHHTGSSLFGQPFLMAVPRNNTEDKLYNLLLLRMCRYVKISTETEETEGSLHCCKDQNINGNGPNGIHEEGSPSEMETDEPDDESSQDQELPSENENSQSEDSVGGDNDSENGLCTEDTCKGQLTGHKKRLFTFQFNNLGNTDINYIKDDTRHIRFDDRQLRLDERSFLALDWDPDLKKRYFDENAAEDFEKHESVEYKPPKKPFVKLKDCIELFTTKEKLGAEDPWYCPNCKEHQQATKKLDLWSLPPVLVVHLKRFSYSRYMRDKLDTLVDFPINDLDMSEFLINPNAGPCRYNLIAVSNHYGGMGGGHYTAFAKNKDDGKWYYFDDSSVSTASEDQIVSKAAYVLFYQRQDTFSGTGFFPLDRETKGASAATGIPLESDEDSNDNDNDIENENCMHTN
A digest of the protocol:
as §1

Assay [10] deals with USP16 (UniProt Q9Y5T5). A digest of the protocol:
as §1

A number with no mark means an inactive call.

Sequence of USP16 (Q9Y5T5 whole entry, looked up): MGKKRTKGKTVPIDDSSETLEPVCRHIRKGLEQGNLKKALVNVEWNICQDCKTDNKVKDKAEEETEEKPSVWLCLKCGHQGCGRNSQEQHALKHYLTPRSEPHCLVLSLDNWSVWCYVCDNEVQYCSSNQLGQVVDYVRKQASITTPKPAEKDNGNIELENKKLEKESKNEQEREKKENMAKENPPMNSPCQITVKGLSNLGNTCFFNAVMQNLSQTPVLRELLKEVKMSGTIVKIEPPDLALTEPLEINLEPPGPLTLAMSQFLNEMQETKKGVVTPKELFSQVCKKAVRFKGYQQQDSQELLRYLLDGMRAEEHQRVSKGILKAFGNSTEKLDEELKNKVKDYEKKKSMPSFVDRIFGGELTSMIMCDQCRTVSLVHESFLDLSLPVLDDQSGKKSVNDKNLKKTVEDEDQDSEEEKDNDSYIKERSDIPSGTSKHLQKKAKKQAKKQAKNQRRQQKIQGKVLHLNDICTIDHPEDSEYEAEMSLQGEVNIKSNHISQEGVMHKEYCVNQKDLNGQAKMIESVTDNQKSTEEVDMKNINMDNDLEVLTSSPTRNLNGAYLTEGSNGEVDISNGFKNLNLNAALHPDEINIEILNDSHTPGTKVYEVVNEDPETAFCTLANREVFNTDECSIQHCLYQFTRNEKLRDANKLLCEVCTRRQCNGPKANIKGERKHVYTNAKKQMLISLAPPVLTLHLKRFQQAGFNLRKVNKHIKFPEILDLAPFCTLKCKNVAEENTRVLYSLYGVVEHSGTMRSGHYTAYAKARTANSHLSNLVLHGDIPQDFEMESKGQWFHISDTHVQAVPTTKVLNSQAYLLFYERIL
Sequence of UCHL1 (P09936 whole entry, looked up): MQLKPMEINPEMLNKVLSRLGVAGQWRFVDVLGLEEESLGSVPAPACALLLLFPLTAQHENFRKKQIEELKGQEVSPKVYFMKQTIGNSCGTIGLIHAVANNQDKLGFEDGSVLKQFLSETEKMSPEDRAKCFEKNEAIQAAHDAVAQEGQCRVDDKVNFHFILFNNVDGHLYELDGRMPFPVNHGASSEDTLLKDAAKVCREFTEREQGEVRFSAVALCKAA
Sequence of USP10 (Q14694 whole entry): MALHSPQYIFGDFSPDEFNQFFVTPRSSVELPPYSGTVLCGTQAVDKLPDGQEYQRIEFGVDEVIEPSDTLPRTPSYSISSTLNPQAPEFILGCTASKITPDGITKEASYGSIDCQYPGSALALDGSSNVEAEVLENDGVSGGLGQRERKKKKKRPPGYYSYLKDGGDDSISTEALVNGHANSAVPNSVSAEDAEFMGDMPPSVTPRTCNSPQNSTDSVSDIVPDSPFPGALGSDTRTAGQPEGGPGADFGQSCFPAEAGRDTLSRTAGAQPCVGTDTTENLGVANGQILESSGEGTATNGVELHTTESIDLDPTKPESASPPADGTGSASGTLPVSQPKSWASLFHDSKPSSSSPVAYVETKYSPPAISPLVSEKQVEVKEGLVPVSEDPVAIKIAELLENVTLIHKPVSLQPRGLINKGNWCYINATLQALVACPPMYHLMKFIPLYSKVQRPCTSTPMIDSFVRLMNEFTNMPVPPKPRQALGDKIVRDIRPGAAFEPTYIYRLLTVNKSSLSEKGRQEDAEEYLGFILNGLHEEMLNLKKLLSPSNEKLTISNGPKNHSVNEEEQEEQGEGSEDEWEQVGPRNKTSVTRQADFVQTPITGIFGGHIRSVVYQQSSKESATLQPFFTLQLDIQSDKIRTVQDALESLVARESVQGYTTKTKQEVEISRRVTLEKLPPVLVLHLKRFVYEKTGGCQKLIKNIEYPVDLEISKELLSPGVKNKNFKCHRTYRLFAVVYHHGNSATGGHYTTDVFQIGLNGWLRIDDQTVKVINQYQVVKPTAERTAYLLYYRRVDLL

Take `CC1Cc2ccccc2N1C(=O)CCl` (stereo not given): the “log2 ratio of Biotin-Ahx-Ub-VS probe labelling” value is -0.391 in assay [1]; -0.238 in [2]; -0.117 in [3]; -0.328 in [4]; -1.4 (active) in [5]; 0.164 in assay [6]. Also, the “log2 ratio of Biotin-Ahx-Ub-VS probe labelling” value in assay [7] was -0.572; in [8], -0.242; in assay [9], -0.382; in [10], 0.0877.
